The supplement of paper PMC12282887
± gives the standard deviation of the averaged measurements.

Legend:
Assay in all cases: promoter activity interaction Z-score (Lux/OD deviation from empty-vector control); higher = stronger promoter induction by the compound
[1] = system: E. coli BW25113 acrABp lux reporter
How it was run: (§1)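 Low-copy luxCDABE promoter reporters were carried by E. coli BW25113, either wild type or lacking one of three genes, grown in 40 µl LB Lennox in 384-well plates at 37°C. Each compound was run at four 1:2 dilutions in biological duplicates, with OD600 and luminescence read every 30 min for 12 h. Integration used 0–8 h for wild type and 1–9 h for deletion strains, and wells under 10% of the median growth value were removed. Luminescence normalised to growth was fitted against a control, and the Z-transformed residual is the score.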

[2] = system: E. coli BW25113 marRABp lux reporter
How it was run: as §1

[3] = system: E. coli BW25113 micFp lux reporter
How it was run: as §1

[4] = system: E. coli BW25113 ompFp lux reporter
How it was run: as §1

[5] = system: E. coli BW25113 robp lux reporter
How it was run: as §1

[6] = system: E. coli BW25113 soxSp lux reporter
How it was run: as §1

[7] = system: E. coli BW25113 tolCp lux reporter
How it was run: as §1

[8] = 0.62 µg/ml, genetic background: wild type
[9] = 0.62 µg/ml, genetic background: ΔmarA
[10] = 0.62 µg/ml, genetic background: Δrob
[11] = 0.62 µg/ml, genetic background: ΔsoxS
[12] = 1.2 µg/ml, genetic background: wild type
[13] = 2.5 µg/ml, genetic background: wild type
[14] = 1 µg/ml, genetic background: wild type
[15] = 1 µg/ml, genetic background: ΔmarA
[16] = 1 µg/ml, genetic background: Δrob
[17] = 1 µg/ml, genetic background: ΔsoxS
[18] = 2.1 µg/ml, genetic background: wild type
[19] = 2.1 µg/ml, genetic background: ΔmarA
[20] = 2.1 µg/ml, genetic background: Δrob
[21] = 2.1 µg/ml, genetic background: ΔsoxS
[22] = 4.1 µg/ml, genetic background: wild type
[23] = 4.1 µg/ml, genetic background: ΔmarA
[24] = 4.1 µg/ml, genetic background: Δrob
[25] = 4.1 µg/ml, genetic background: ΔsoxS
[26] = 8.2 µg/ml, genetic background: wild type

CC(=O)C(NC(=O)C(C)C(O)C(C)NC(=O)C(NC(=O)c1nc(C(CC(N)=O)NCC(N)C(N)=O)nc(N)c1C)C(O[C@@H]1O[C@@H](CO)[C@@H](O)[C@H](O)[C@]1(C)O[C@@H]1OC(CO)[C@H](O)[C@](O)(C(N)=O)[C@H]1O)c1cnc[nH]1)C(=O)NCCC1=NC(c2nc(C(N)=O)cs2)CS1 (stereo partly drawn) [Phleomycin]
promoter activity interaction Z-score [1, 8]: 1.07 ± 0.23 | promoter activity interaction Z-score [1, 9]: -0.273 ± 0.32 | promoter activity interaction Z-score [1, 10]: 1.04 | promoter activity interaction Z-score [1, 11]: 0.298 ± 1.3 | promoter activity interaction Z-score [1, 12]: 2.12 | promoter activity interaction Z-score [2, 8]: 1.05 ± 0.22 | promoter activity interaction Z-score [2, 9]: 2.57 | promoter activity interaction Z-score [2, 10]: 1.98 | promoter activity interaction Z-score [2, 11]: 1.57 | promoter activity interaction Z-score [2, 12]: 2.71 ± 0.25 | promoter activity interaction Z-score [3, 8]: -0.476 ± 0.019 | promoter activity interaction Z-score [3, 9]: -0.254 ± 0.023 | promoter activity interaction Z-score [3, 10]: -0.0516 ± 0.18 | promoter activity interaction Z-score [3, 11]: -0.651 ± 0.16 | promoter activity interaction Z-score [3, 12]: -1.14 ± 0.14 | promoter activity interaction Z-score [3, 13]: -0.981 ± 0.31 | promoter activity interaction Z-score [4, 8]: 1.83 ± 0.41 | promoter activity interaction Z-score [4, 9]: 0.799 ± 2 | promoter activity interaction Z-score [4, 10]: -0.998 | promoter activity interaction Z-score [4, 11]: 1.46 ± 2.8 | promoter activity interaction Z-score [4, 12]: -0.554 | promoter activity interaction Z-score [5, 8]: -0.5306 ± 0.0049 | promoter activity interaction Z-score [5, 9]: -0.313 ± 0.067 | promoter activity interaction Z-score [5, 10]: -1.12 | promoter activity interaction Z-score [5, 11]: -0.519 ± 0.41 | promoter activity interaction Z-score [5, 12]: -0.94 ± 0.28 | promoter activity interaction Z-score [6, 8]: 0.286 ± 0.032 | promoter activity interaction Z-score [6, 9]: -0.0997 ± 0.0027 | promoter activity interaction Z-score [6, 10]: -0.106 ± 0.024 | promoter activity interaction Z-score [6, 11]: 3.11 ± 2.5 | promoter activity interaction Z-score [6, 12]: -0.481 ± 0.012 | promoter activity interaction Z-score [6, 13]: -0.666 ± 0.31 | promoter activity interaction Z-score [7, 8]: -0.425 ± 0.84 | promoter activity interaction Z-score [7, 9]: -0.832 ± 0.55 | promoter activity interaction Z-score [7, 10]: -0.362 ± 0.33 | promoter activity interaction Z-score [7, 11]: 0.481 ± 0.63 | promoter activity interaction Z-score [7, 12]: -0.433 ± 0.62 | promoter activity interaction Z-score [7, 13]: -1.33 ± 1.2

CO[C@H]1/C=C/O[C@@]2(C)Oc3c(C)c(O)c4c(O)c(c(/C=N/N5CCN(C)CC5)c(O)c4c3C2=O)NC(=O)/C(C)=C\C=C\[C@H](C)[C@H](O)[C@@H](C)[C@@H](O)[C@@H](C)[C@H](OC(C)=O)[C@@H]1C [Rifampicin]
promoter activity interaction Z-score [1, 14]: -0.791 ± 0.2 | promoter activity interaction Z-score [1, 15]: -0.655 ± 0.13 | promoter activity interaction Z-score [1, 16]: -0.627 ± 0.021 | promoter activity interaction Z-score [1, 17]: -0.932 ± 0.2 | promoter activity interaction Z-score [1, 18]: -0.695 ± 0.1 | promoter activity interaction Z-score [1, 19]: -0.516 ± 0.29 | promoter activity interaction Z-score [1, 20]: -0.838 ± 0.088 | promoter activity interaction Z-score [1, 21]: -0.731 ± 0.3 | promoter activity interaction Z-score [1, 22]: -0.811 ± 0.28 | promoter activity interaction Z-score [1, 23]: -0.168 ± 0.19 | promoter activity interaction Z-score [1, 24]: -1.06 ± 0.08 | promoter activity interaction Z-score [1, 25]: -1.31 ± 0.3 | promoter activity interaction Z-score [3, 14]: -0.224 ± 0.14 | promoter activity interaction Z-score [3, 15]: -0.444 ± 0.16 | promoter activity interaction Z-score [3, 16]: -0.287 ± 0.055 | promoter activity interaction Z-score [3, 17]: -0.476 ± 0.024 | promoter activity interaction Z-score [3, 18]: -0.39 ± 0.23 | promoter activity interaction Z-score [3, 19]: -0.505 ± 0.12 | promoter activity interaction Z-score [3, 20]: -0.336 ± 0.076 | promoter activity interaction Z-score [3, 21]: -0.31 ± 0.041 | promoter activity interaction Z-score [3, 22]: -0.432 ± 0.21 | promoter activity interaction Z-score [3, 23]: -0.471 ± 0.047 | promoter activity interaction Z-score [3, 24]: -0.229 ± 0.029 | promoter activity interaction Z-score [3, 25]: -0.507 ± 0.018 | promoter activity interaction Z-score [3, 26]: -0.505 ± 0.31 | promoter activity interaction Z-score [4, 14]: -0.966 ± 0.35 | promoter activity interaction Z-score [4, 15]: -1.53 ± 0.33 | promoter activity interaction Z-score [4, 16]: -1.43 ± 0.2 | promoter activity interaction Z-score [4, 17]: -1.07 ± 0.04 | promoter activity interaction Z-score [4, 18]: -1.06 ± 0.5 | promoter activity interaction Z-score [4, 19]: -2.11 ± 0.12 | promoter activity interaction Z-score [4, 20]: -1.62 ± 0.39 | promoter activity interaction Z-score [4, 21]: -0.784 ± 0.23 | promoter activity interaction Z-score [4, 22]: -2.01 ± 0.86 | promoter activity interaction Z-score [4, 23]: -2.895 ± 0.0098 | promoter activity interaction Z-score [4, 24]: -2.58 ± 0.26 | promoter activity interaction Z-score [4, 25]: -1.59 ± 0.43 | promoter activity interaction Z-score [5, 14]: -0.184 ± 0.35 | promoter activity interaction Z-score [5, 15]: -0.802 ± 0.3 | promoter activity interaction Z-score [5, 16]: -0.501 ± 0.085 | promoter activity interaction Z-score [5, 17]: -0.537 ± 0.55 | promoter activity interaction Z-score [5, 18]: 0.236 ± 0.31 | promoter activity interaction Z-score [5, 19]: -0.639 ± 0.41 | promoter activity interaction Z-score [5, 20]: -0.575 ± 0.22 | promoter activity interaction Z-score [5, 21]: -0.311 ± 0.2 | promoter activity interaction Z-score [5, 22]: -0.918 ± 0.011 | promoter activity interaction Z-score [5, 23]: -0.833 ± 0.44 | promoter activity interaction Z-score [5, 24]: -0.434 ± 0.68 | promoter activity interaction Z-score [5, 25]: -1.71 ± 0.29 | promoter activity interaction Z-score [6, 14]: -0.47 ± 0.0069 | promoter activity interaction Z-score [6, 15]: -0.3407 ± 0.0028 | promoter activity interaction Z-score [6, 16]: -0.44 ± 0.088 | promoter activity interaction Z-score [6, 17]: -1.04 ± 0.46 | promoter activity interaction Z-score [6, 18]: -0.551 ± 0.01 | promoter activity interaction Z-score [6, 19]: -0.657 ± 0.0084 | promoter activity interaction Z-score [6, 20]: -0.53 ± 0.048 | promoter activity interaction Z-score [6, 21]: -1.11 ± 0.17 | promoter activity interaction Z-score [6, 22]: -0.866 ± 0.076 | promoter activity interaction Z-score [6, 23]: -0.906 ± 0.027 | promoter activity interaction Z-score [6, 24]: -0.982 ± 0.24 | promoter activity interaction Z-score [6, 25]: -1.51 ± 0.17 | promoter activity interaction Z-score [6, 26]: -0.811 ± 0.051 | promoter activity interaction Z-score [7, 14]: -0.736 ± 0.25 | promoter activity interaction Z-score [7, 15]: -0.931 ± 0.48 | promoter activity interaction Z-score [7, 16]: -0.816 ± 0.4 | promoter activity interaction Z-score [7, 17]: -1.26 ± 0.3 | promoter activity interaction Z-score [7, 18]: -0.703 ± 0.32 | promoter activity interaction Z-score [7, 19]: -1.19 ± 0.18 | promoter activity interaction Z-score [7, 20]: -0.827 ± 0.14 | promoter activity interaction Z-score [7, 21]: -0.674 ± 0.63 | promoter activity interaction Z-score [7, 22]: -0.555 ± 0.72 | promoter activity interaction Z-score [7, 23]: -0.65 ± 0.61 | promoter activity interaction Z-score [7, 24]: -1.152 ± 0.0016 | promoter activity interaction Z-score [7, 25]: -0.717 ± 0.57 | promoter activity interaction Z-score [7, 26]: 0.0561 ± 0.59
